Bioassay records from PubChem.
FEN1 inh: inhibitors of human flap endonuclease 1; P39748; Recombinant FEN1 flap cleavage, fluorescence, 15 min; Potency, µM (series often up to 114 µM), actives largely listed as inhibitors; 0.35% of 390,000 active; AID 588795; also: nearly all actives have a fitted effect of over 65% in size
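Quantitative HTS format: each compound was titrated, incubated with 10 nM nuclease for 15 min at room temperature, then challenged with flap substrate at 50 nM final. Signal change over 15 min gave concentration–effect curves.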
TCR act: T cell receptor activation | 330,000 tested, under 10 active | Potency, µM (top dose mostly 9.22 µM), usual class: activators | primary human leukocytes, anti-CD3, IL-2 HTRF, 48 h
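Primary human leukocytes receive a-CD3 beads and test compound and are incubated 48 hr. Secreted IL-2 is then assayed by HTRF, measuring 665nm acceptor emission after 320nm excitation of the europium donor.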
PLK1 PBD inh: PLK1 (human) polo-box domain binding inhibition; P53350; Plk1 PBD binding of FITC phosphopeptide, fluorescence polarization; Potency, µM, actives largely listed as inhibitors; 2.8% of 360,000 active; AID 720504; also: series mostly up to about 57 µM; nearly all actives have a fitted effect of over 65% in size
WRN helicase inh: WRN helicase (human) inhibition. WRN helicase unwinding, fluorescent forked duplex, kinetic. Potency, µM (doses to about 114 µM), hits mostly inhibitors. 0.46% of 360,000 active; also: nearly all actives have a fitted effect of over 55% in size
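Enzyme (20 nM final) and test compound sit together 15 min at room temperature before substrate addition. Substrate is a single-forked duplex oligonucleotide (100 nM) labelled with fluorophore and quencher, with 2 mM ATP; helicase unwinding raises red fluorescence, read kinetically.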
PI5P4K alpha inh: inhibitors of human PI5P4K alpha | P48426 | PI5P4Kalpha enzyme, ADP-Glo luminescence, 60 min; active compounds read low | max response, % | 1.2% of 330,000 active | AID 652105; active = max response of -50% or lower; inconclusive = between -30% and -50%; inactive = -30% or higher; also: value at the top dose of about 77 µM
Target sequence (P48426 whole entry, looked up): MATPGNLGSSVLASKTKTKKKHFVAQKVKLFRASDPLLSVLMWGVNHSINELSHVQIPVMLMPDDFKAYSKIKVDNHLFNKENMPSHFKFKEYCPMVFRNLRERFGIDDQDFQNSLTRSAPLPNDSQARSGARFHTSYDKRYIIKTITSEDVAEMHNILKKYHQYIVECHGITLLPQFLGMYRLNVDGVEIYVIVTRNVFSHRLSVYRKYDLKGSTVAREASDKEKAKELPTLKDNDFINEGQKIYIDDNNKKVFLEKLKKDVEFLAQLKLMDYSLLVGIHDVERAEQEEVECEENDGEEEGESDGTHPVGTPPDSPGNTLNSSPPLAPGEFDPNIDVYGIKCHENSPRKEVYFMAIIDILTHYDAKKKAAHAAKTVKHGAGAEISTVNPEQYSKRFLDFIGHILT
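PI5P4Kalpha ADP-Glo assay; 5 microM ATP final; 60 min RT reaction; HEPES pH 7.4/EGTA/CHAPS, 5% DMSO; controls lacking substrate or enzyme; luminescent end-point.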
VDR inh: inhibitors of human vitamin D receptor; P11473; VDR-SRC2-3 peptide fluorescence polarization, 2 h; Potency, µM, usual class: inhibitors; 0.93% of 400,000 active; AID 504847
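Two reagent solutions held at 4 deg C in the dark were dispensed, compounds pinned at 23 nl, and the mixture incubated 2 h at room temperature. Read-out: fluorescence polarization of VDR–SRC2-3 peptide binding.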
Numbers stand for hits; n = inactive; u = inconclusive; x = not tested or not shown; [ ] = remark or other dose. The list is not random: actives were taken first. Their share in the collection is about 3.7%. Unless noted, calls follow the shape of the dose curve; as a rule, active = well fitted curve in the direction sought with a large enough effect; inconclusive = small, poorly fitted or top-dose-only effect, or another doubt; inactive = no such curve, though single readings can be large; an effect the other way counts as inactive or inconclusive.

SMILES	FEN1 inh	TCR act	PLK1 PBD inh	WRN helicase inh	PI5P4K alpha inh	VDR inh
CCN(CC)c1ccc(C=C2C(=O)OC3(CCCC3)OC2=O)cc1	n	n	u	50µM	n	n
CSC1=NSC2=NC(=O)/C(=C/c3coc4ccccc4c3=O)C(=N)N12	79µM	n	21µM	35µM	-61	50µM
Cc1ccc(CC#N)c(-c2c(CC#N)ccc(C)c2C)c1C	x	x	n	n	n	x
Cc1cccc(/C=N/NC(=O)c2cc3c(s2)-c2ccccc2CC3)c1	n	n	21µM	n	n	n
Cc1ccc(/C(N)=N/OC(=O)Cc2cccs2)cc1	n	n	n	n	n	n
O=C(Cc1ccc(Oc2ccccc2)cc1)NO	n	x	x	x	x	x
O=C(NCc1cccnc1)[C@@H]1CC=C[C@@H]2CCN(C3CCCCC3)C(=O)[C@@H]21	n	x	x	x	x	x
O=C(/C=C/c1ccccc1)N/C(=C/c1ccccc1)C(=O)Nc1ccc(C(=O)O)cc1	n	n	27µM	n	n	u
Cc1ccc(-n2nc(C(=O)Nc3ccc(C)c(F)c3)c3c4ccccc4n(C)c3c2=O)cc1	n	x	x	x	x	n
Cc1ccc(C(=O)N/C(=C\c2ccc(-c3cccc([N+](=O)[O-])c3)o2)C(=O)NC(C)(C)C)cc1	n	n	n	n	n	n
O=C(CSc1nccn1-c1ncc(C(F)(F)F)cc1Cl)c1ccc(Cl)cc1	n	n	u	n	n	45µM
Cn1nc(-c2cccnc2)nc2c(=O)n(C)c(=O)nc1-2	n	x	x	x	x	n
Cc1ccc(Cl)cc1-n1ncc2c(NCCC3=CCCCC3)ncnc21	n	x	x	x	x	n
COC(=O)c1ccc(-c2ccc(/C=N/NC(=O)Cc3nnc(N)s3)o2)cc1	n	n	n	n[11.6 µM]	-56	n
COc1ccc(OC)c(-c2csc(NC(=O)COC(=O)c3ccc(NC(=O)CC#N)cc3)n2)c1	79µM	n	n	u	-61	n
Oc1ccc(Cl)cc1C1=NNC(c2cccs2)C1 (centres undefined)	n	n	15µM	n	n	u
CSc1ccc(CCNC(=O)CCc2c(C)nc3ncnn3c2C)cc1	n	x	x	x	x	n
O=C(O)c1ccccc1NSc1ccccc1[N+](=O)[O-]	n	n	10.6µM	n	n	n
Cn1c2c(c3cnc4cc(Cl)ccc4c31)CNCC2	u	x	x	x	x	n
CCOC(=O)c1c(NC(=O)CCc2ccc(CC)o2)sc(C)c1C	n	n	27µM	n	n	n
CN(C)c1nc(-c2ccccc2)cc(C(F)(F)F)c1C#N	n	n	n	n	n	n
CCc1ccc(S(=O)(=O)/N=C2/C=C(Sc3ncn[nH]3)C(=O)c3ccccc32)cc1	79µM	n	1.5µM	20µM	-94	25µM
Oc1ccc(/C=N/N2CCOCC2)c(O)c1O	u	n	9.5µM	u	n	u
CCN(CC)CC(=O)Nc1ccc(C)cc1C(=O)c1ccccc1	n	n	n	n	n	n
O=C(c1ccccc1)N1N=C(c2ccccc2)CC1c1ccccc1O (centres undefined)	n	n	3.4µM	u	n	u
SMILES	FEN1 inh	TCR act	PLK1 PBD inh	WRN helicase inh	PI5P4K alpha inh	VDR inh
COc1ccc(NC(=O)c2cc([N+](=O)[O-])ccc2NC(=O)CNCc2ccccn2)c(OC)c1	n	n	u	u	n	32µM
CCOC(=O)c1c(NC(=O)CCC(=O)O)sc2c1CCCCC2	n	n	6.7µM	n	n	u
COc1cccc(C(C[N+](=O)[O-])c2c(C)[nH]n(-c3ccccc3)c2=O)c1 (centres undefined)	n	n	30µM	n	n	u
Cc1cccc(Nc2ncnc3c2cnn3Cc2ccccc2)c1	n	n	24µM	n	n	n
O=C(O)CSc1cc(C(=O)c2ccccc2O)cn2c(=O)c3c(-c4ccccc4)csc3nc12	u	n	u	u	-53.3	n
CSC[C@H](NC(=O)COc1cc2c(c3oc(=O)c(C)c(C)c13)CCC(C)(C)O2)C(=O)O	n	n	n	n	n	n
c1ccc2[nH]c3cc4ncnc4cc3nc2c1	u	n	24µM	u	n	n
Cc1cnc2c(C)cccc2c1C	n	x	x	x	x	x
COc1ccc2[nH]c3c(c2c1)CCN1C(=O)C(CC(=O)NCc2ccc(OC)c(OC)c2)C[C@H](C(=O)N2CCCCC2)[C@@]31CCc1ccccc1 (some centres undefined)	n	n	21µM	n	u	u
CCc1ccc2oc(-c3ccc(C)c(NC(=O)c4cc([N+](=O)[O-])ccc4N4CCOCC4)c3)nc2c1	n	x	x	x	x	n
Cc1ccc(OC2=NS(=O)(=O)c3ccccc32)cc1	n	n	n	n	n	n
Cc1cccc(C(=O)Nc2ccc(C(=O)N/N=C/c3ccco3)cc2)c1	n	n	21.2µM	n[11.6 µM]	-51.2	n
CCOc1cc(/C=C2/C(=N)N3OC(C)=CC3=NC2=O)ccc1OC(=O)c1ccco1	n	n	n	n	n	n
NC1=C(c2ccc([N+](=O)[O-])cc2)C(=O)CO1	n	n	n	n	n	n
Oc1ccccc1C1C=C(c2ccc3c(c2)OCO3)NC(c2cccc(F)c2)N1 (centres undefined)	n	x	x	x	x	u
Cc1cc(C)c(NC(=O)CCn2c(=O)c3cccn3c3cccnc32)c(C)c1	n	x	x	x	x	n
O=C(O)CCc1nn2c3ccccc3n(Cc3ccccc3F)c2nc1=O	n	n	27µM	n	n	u
O=C1/C(=C/c2ccc(O)c([N+](=O)[O-])c2)SC(=S)N1Cc1ccccc1	n	n	u	n	n	n
CC(=O)N1CCC(C(=O)Nc2nnc(C(C)C)s2)CC1	n	x	x	x	x	n
O=C(O)c1ccccc1Sc1c([N+](=O)[O-])cc(C(F)(F)F)cc1[N+](=O)[O-]	n	n	n	n	n	n
CNc1ccc(C(=O)Oc2cc(O/N=[N+](\[O-])N(C)C)c([N+](=O)[O-])cc2[N+](=O)[O-])cc1	n	x	x	x	x	n
CCCCN(CC)CCNC(=O)CN1C(=O)COc2ccc(S(=O)(=O)N3CCOCC3)cc21	n	x	x	x	x	n
CCCc1cc(C(=O)Nc2c(C)nn(Cc3ccc(Cl)c(Cl)c3)c2C)no1	n	x	x	x	x	n
O=C1/C(=C/c2cccnc2)SC(=S)N1Cc1ccco1	n	n	n	n	n	n
FC(F)(F)c1cnc(-c2cnc(-c3cccnc3)nc2)c(Cl)c1	n	n	23.8µM	n	n	u
SMILES	FEN1 inh	TCR act	PLK1 PBD inh	WRN helicase inh	PI5P4K alpha inh	VDR inh
CCOC(=O)N1CCN(C(=O)C2CCN(C(=O)c3ccccc3C)CC2)CC1	u	n	3.4µM	20µM	-79	22µM
CC1(CCc2ccccc2)NC(=O)N(CC(=O)O)C1=O (centres undefined)	n	n	24µM	n	n	u
O=c1oc2c(CN3CCOCC3)c(O)ccc2cc1-c1ccc(Cl)cc1	n	x	x	x	x	n
CCC(=O)Nc1ccc(Cl)c(NC(=O)c2ccc([N+](=O)[O-])cc2)c1	n	n	8.4µM	n	n	u
CCOC(=O)c1nn(-c2ccc(OC)cc2)c(=O)c2c(N)scc12	n	n	u	n	x	18µM
COc1cc(C(=O)NC(=S)Nc2ccccc2[N+](=O)[O-])cc(OC)c1OC	n	n	21.2µM	n	n	n
CCCCC[C@H](O)/C=C/C=C\C/C=C\CCCCC(=O)O	x	x	x	x	x	n
Nc1ccc2nc(CCc3ccccc3)[nH]c2c1	n	n	n	n	n	n
CCOC(=O)C1CCN(C(=S)Nc2ccc(S(N)(=O)=O)cc2)CC1	n	n	21.2µM	u	n	n
CNC(=O)/C=C1\NC(C)(C)Cc2c1ccc1ccccc21	n	n	n	n	n	79µM
